Experimental data: PubChem BioAssay AID1159580 (chemical genetic matrix, 2015)
Where “and” joins values, the source holds several entries; their conditions need not be identical. Identical values can stand only once. The campaign covered roughly 5,500 compounds. About 2,000 (36%) were called active. Roughly 18% stayed inconclusive and do not appear here. Rule as the data show it: active = normalized growth mostly below about 0.91 (no sharp cut-off); inconclusive = no clear call, values can overlap the other calls; inactive = mostly above about 0.92. This is one part of the list.

Test: chemical genetic growth profiling, strain panel (AID 1159580);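 also: tested at 20 µM; growth read once vehicle control cultures reached saturation at 30 °C; 1 = growth at the plate median or of vehicle wells; lower values mean less growth of the strain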
Details: S. cerevisiae deletion strains, growth OD

Measured: normalized growth

CC(=O)O[C@@H]1CC2C(C)(CC[C@H](O)C2(C)C)C2CC[C@]3(C)C(=CC(=O)O[C@H]3c3ccoc3)C21C (stereo not given in full)
inactive: locus YAL013W, strain DEP1, stronger effect = lower value 0.999 | locus YAL021C, strain ccr4, stronger effect = lower value 0.995 | locus YAL026C, strain drs2, stronger effect = lower value 1 | locus YAL030W, strain snc1, stronger effect = lower value 0.998 | locus YBL061C, strain skt5, stronger effect = lower value 1.02 | locus YBR009C, strain hhf1, stronger effect = lower value 1.02 | locus YBR021W, strain FUR4, stronger effect = lower value 0.868 | locus YBR023C, strain chs3, stronger effect = lower value 1 | locus YBR171W, strain sec66, stronger effect = lower value 1 | locus YBR229C, strain ROT2, stronger effect = lower value 1 | locus YBR231C, strain swc5, stronger effect = lower value 1 | locus YBR279W, strain paf1, stronger effect = lower value 1 | locus YCL011C, strain gbp2, stronger effect = lower value 0.995 | locus YCL016C, strain dcc1, stronger effect = lower value 1 | locus YCL029C, strain bik1, stronger effect = lower value 0.999 | locus YCL061C, strain MRC1, stronger effect = lower value 0.999 | locus YCL069W, strain vba3, stronger effect = lower value 1.02 | locus YCR088W, strain abp1, stronger effect = lower value 1 | locus YDL005C, strain med2, stronger effect = lower value 0.986 | locus YDL035C, strain GPR1, stronger effect = lower value 1.02 | locus YDL040C, strain nat1, stronger effect = lower value 1 | locus YDL074C, strain BRE1, stronger effect = lower value 1.02 | locus YDL101C, strain DUN1, stronger effect = lower value 1 | locus YDL134C, strain PPH21, stronger effect = lower value 0.984 | locus YDL185W, strain tfp1, stronger effect = lower value 1 | locus YDL192W, strain arf1, stronger effect = lower value 1 | locus YDR001C, strain nth1, stronger effect = lower value 1 | locus YDR069C, strain doa4, stronger effect = lower value 1.02 | locus YDR101C, strain arx1, stronger effect = lower value 0.994 | locus YDR137W, strain rgp1, stronger effect = lower value 0.988 | locus YDR150W, strain NUM1, stronger effect = lower value 1.01 | locus YDR159W, strain sac3, stronger effect = lower value 1.01 | locus YDR162C, strain NBP2, stronger effect = lower value 1 | locus YDR195W, strain ref2 0.992 | locus YDR297W, strain sur2, stronger effect = lower value 1 | locus YDR318W, strain mcm21, stronger effect = lower value 0.993 | locus YDR334W, strain swr1, stronger effect = lower value 1 | locus YDR335W, strain msn5, stronger effect = lower value 1.02 | locus YDR388W, stronger effect = lower value 0.996 | locus YDR392W, strain spt3, stronger effect = lower value 0.952 | locus YDR502C, strain sam2, stronger effect = lower value 0.975 | locus YEL003W, strain gim4, stronger effect = lower value 1.02 | locus YEL037C, strain rad23, stronger effect = lower value 1.01 | locus YEL061C, strain CIN8 (second series), stronger effect = lower value 1.01 | locus YEL061C, strain CIN8, stronger effect = lower value 1 | locus YER015W, strain faa2, stronger effect = lower value 1 | locus YER016W, strain bim1, stronger effect = lower value 0.99 | locus YER110C, stronger effect = lower value 0.987 | locus YER111C, strain swi4, stronger effect = lower value 0.998 | locus YER155C, strain BEM2 (second series), stronger effect = lower value 1 | locus YER155C, strain BEM2, stronger effect = lower value 0.993 | locus YER167W, strain BCK2, stronger effect = lower value 1.01 | locus YFR010W, strain ubp6, stronger effect = lower value 1.01 | locus YGL078C, strain dbp3, stronger effect = lower value 0.993 | locus YGL086W, strain mad1, stronger effect = lower value 0.996 | locus YGL167C, strain pmr1, stronger effect = lower value 0.999 | locus YGL173C, strain kem1, stronger effect = lower value 1.01 | locus YGL227W, strain vid30, stronger effect = lower value 0.994 | locus YGL240W, strain doc1, stronger effect = lower value 0.99 | locus YGL248W, strain PDE1, stronger effect = lower value 1 | locus YGL253W, strain hxk2, stronger effect = lower value 0.997 | locus YGR078C, strain PAC10, stronger effect = lower value 0.995 | locus YGR135W, strain pre9, stronger effect = lower value 0.959 | locus YGR229C, strain SMI1, stronger effect = lower value 0.971 | locus YGR252W, strain gcn5, stronger effect = lower value 0.946 | locus YHR013C, strain ard1, stronger effect = lower value 0.983 | locus YHR027C, strain rpn1, stronger effect = lower value 1.02 | locus YHR030C, strain SLT2, stronger effect = lower value 0.996 | locus YHR079C, strain IRE1 (second series), stronger effect = lower value 0.986 | locus YHR079C, strain IRE1, stronger effect = lower value 0.994 | locus YHR094C, strain hxt1, stronger effect = lower value 0.984 | locus YHR129C, strain ARP1, stronger effect = lower value 1.01 | locus YHR142W, strain chs7, stronger effect = lower value 1 | locus YHR200W, strain rpn10, stronger effect = lower value 0.995 | locus YIL066C, strain RNR3, stronger effect = lower value 1.02 | locus YIL073C, strain SPO22, stronger effect = lower value 1.02 | locus YIL125W, strain kgd1, stronger effect = lower value 0.992 | locus YIR030C, strain dcg1, stronger effect = lower value 0.993 | locus YJL092W, strain hpr5, stronger effect = lower value 1.01 | locus YJL095W, strain BCK1 (second series), stronger effect = lower value 1.01 | locus YJL095W, strain BCK1, stronger effect = lower value 1 and 0.986 | locus YJL115W, strain asf1, stronger effect = lower value 0.994 | locus YJL129C, strain trk1, stronger effect = lower value 0.99 | locus YJL134W, strain LCB3, stronger effect = lower value 1 | locus YJL154C, strain vps35, stronger effect = lower value 0.996 | locus YJL164C, strain tpk1, stronger effect = lower value 1 | locus YJL166W, strain qcr8, stronger effect = lower value 1 | locus YJL168C, strain set2, stronger effect = lower value 0.994 | locus YJL187C, strain SWE1 (second series), stronger effect = lower value 1 | locus YJR043C, strain POL32, stronger effect = lower value 1.05 | locus YJR066W, strain TOR1, stronger effect = lower value 0.886 | locus YKL009W, strain mrt4, stronger effect = lower value 0.985 | locus YKL068W, stronger effect = lower value 0.997 | locus YKL085W, strain MDH1 (second series), stronger effect = lower value 0.99 | locus YKL085W, strain MDH1, stronger effect = lower value 0.99 | locus YKL160W, strain elf1, stronger effect = lower value 0.991 | locus YKR001C, strain vps1, stronger effect = lower value 0.978 | locus YKR026C, strain gcn3, stronger effect = lower value 0.995 | locus YKR091W, strain srl3, stronger effect = lower value 0.998 | locus YLL001W, strain dnm1, stronger effect = lower value 0.993 | locus YLL026W, stronger effect = lower value 0.989 | locus YLL041C, strain sdh2, stronger effect = lower value 0.989 | locus YLR027C, strain aat2, stronger effect = lower value 1.01 | locus YLR039C, strain RIC1, stronger effect = lower value 1.05 | locus YLR058C, strain SHM2, stronger effect = lower value 1 | locus YLR102C, strain apc9, stronger effect = lower value 0.99 | locus YLR113W, strain HOG1, stronger effect = lower value 1.04 | locus YLR221C, strain rsa3, stronger effect = lower value 1 | locus YLR258W, strain gsy2, stronger effect = lower value 1.01 | locus YLR262C, strain YPT6 (second series), stronger effect = lower value 1.01 | locus YLR262C, strain YPT6, stronger effect = lower value 1.03 | locus YLR268W, strain sec22, stronger effect = lower value 0.988 | locus YLR320W, strain mms22, stronger effect = lower value 0.992 | locus YLR342W, strain FKS1, stronger effect = lower value 0.994 | locus YLR357W, strain rsc2, stronger effect = lower value 0.984 | locus YLR370C, strain arc18, stronger effect = lower value 0.998 | locus YLR371W, strain rom2, stronger effect = lower value 1 | locus YLR384C, strain iki3, stronger effect = lower value 0.978 | locus YLR418C, strain cdc73, stronger effect = lower value 0.948 | locus YML016C, strain PPZ1, stronger effect = lower value 1.01 | locus YML032C, strain rad52, stronger effect = lower value 0.984 | locus YML120C, strain ndi1, stronger effect = lower value 1 | locus YML124C, strain tub3, stronger effect = lower value 0.985 | locus YMR058W, strain fet3, stronger effect = lower value 1.01 | locus YMR078C, strain ctf18, stronger effect = lower value 0.996 | locus YMR125W, strain sto1, stronger effect = lower value 1.02 | locus YMR129W, stronger effect = lower value 0.989 | locus YMR205C, strain PFK2, stronger effect = lower value 0.995 | locus YMR223W, strain ubp8, stronger effect = lower value 0.99 | locus YMR231W, strain pep5, stronger effect = lower value 1 | locus YMR263W, strain SAP30, stronger effect = lower value 0.998 | locus YMR307W, strain GAS1, stronger effect = lower value 1.08 | locus YNL067W, strain RPL9B, stronger effect = lower value 0.989 | locus YNL071W, strain lat1, stronger effect = lower value 1.01 | locus YNL153C, strain GIM3, stronger effect = lower value 1.01 | locus YNL183C, strain NPR1, stronger effect = lower value 0.935 | locus YNL209W, strain ssb2, stronger effect = lower value 0.994 | locus YNL233W, strain BNI4, stronger effect = lower value 0.991 | locus YNL248C, strain rpa49, stronger effect = lower value 0.975 | locus YNL250W, strain rad50, stronger effect = lower value 0.989 | locus YNL271C, strain bni1, stronger effect = lower value 1 | locus YNL298W, strain CLA4, stronger effect = lower value 0.985 | locus YNL307C, strain MCK1, stronger effect = lower value 0.98 | locus YNL322C, strain KRE1 (second series), stronger effect = lower value 0.971 | locus YNL322C, strain KRE1, stronger effect = lower value 1.01 | locus YNR049C, strain mso1, stronger effect = lower value 0.993 | locus YNR052C, strain pop2, stronger effect = lower value 0.991 | locus YOL012C, strain htz1 0.837 | locus YOL147C, strain pex11, stronger effect = lower value 0.983 | locus YOR001W, strain rrp6, stronger effect = lower value 1.01 | locus YOR061W, strain CKA2, stronger effect = lower value 1 | locus YOR069W, strain VPS5, stronger effect = lower value 1 | locus YOR070C, strain gyp1, stronger effect = lower value 0.993 | locus YOR080W, strain dia2, stronger effect = lower value 0.99 | locus YOR083W, strain WHI5, stronger effect = lower value 0.988 | locus YOR106W, strain vam3, stronger effect = lower value 1 | locus YOR136W, strain idh2, stronger effect = lower value 0.989 | locus YOR144C, strain elg1, stronger effect = lower value 0.991 | locus YOR184W, strain ser1, stronger effect = lower value 0.992 | locus YOR231W, strain MKK1, stronger effect = lower value 0.958 | locus YOR265W, strain rbl2, stronger effect = lower value 1.02 | locus YOR270C, strain vph1, stronger effect = lower value 0.965 | locus YOR290C, strain snf2, stronger effect = lower value 0.993 | locus YOR316C, strain cot1, stronger effect = lower value 0.989 | locus YPL051W, strain arl3, stronger effect = lower value 0.974 | locus YPL078C, strain atp4, stronger effect = lower value 0.988 | locus YPL106C, strain sse1, stronger effect = lower value 0.996 | locus YPL240C, strain hsp82, stronger effect = lower value 1 | locus YPL241C, strain CIN2, stronger effect = lower value 1 | locus YPL256C, strain CLN2, stronger effect = lower value 0.991 | locus YPR119W, strain clb2, stronger effect = lower value 0.994 | locus YPR141C, strain kar3, stronger effect = lower value 0.987 | locus YPR163C, strain tif3, stronger effect = lower value 0.98 | locus YPR167C, strain met16, stronger effect = lower value 0.979 | strain wtn01, stronger effect = lower value 0.995
